Experimental data published in PubChem BioAssay (Tox21).
Where “and” joins values, the source holds several entries; their conditions need not be identical. Equal entries are not always repeated. Inconclusive results are not listed. Where a call stands in place of a potency, no number is given. More than one record can exist for a structure, and the calls need not agree. Calls of active or inactive are those of the source. Unless noted, calls come from the whole dose curve; as a rule, active = well fitted curve in the direction sought with a large enough effect in the repeat runs; inconclusive = weak or mixed curves; inactive = no such curve, though single readings can be large; an effect the other way counts as inactive or inconclusive.

How the values were obtained:
[1] = target: Nuclear receptor subfamily 1 group I member 2 (Homo sapiens) (UniProt O75469); assay: Human pregnane X receptor (PXR) small molecule agonists, qHTS assay (AID 1346982); note: nearly all actives have a fitted effect of over 35% in size; note: potency is the fitted concentration of half-maximal effect
Sequence of Nuclear receptor subfamily 1 group I member 2 (Homo sapiens) (O75469 whole entry, looked up): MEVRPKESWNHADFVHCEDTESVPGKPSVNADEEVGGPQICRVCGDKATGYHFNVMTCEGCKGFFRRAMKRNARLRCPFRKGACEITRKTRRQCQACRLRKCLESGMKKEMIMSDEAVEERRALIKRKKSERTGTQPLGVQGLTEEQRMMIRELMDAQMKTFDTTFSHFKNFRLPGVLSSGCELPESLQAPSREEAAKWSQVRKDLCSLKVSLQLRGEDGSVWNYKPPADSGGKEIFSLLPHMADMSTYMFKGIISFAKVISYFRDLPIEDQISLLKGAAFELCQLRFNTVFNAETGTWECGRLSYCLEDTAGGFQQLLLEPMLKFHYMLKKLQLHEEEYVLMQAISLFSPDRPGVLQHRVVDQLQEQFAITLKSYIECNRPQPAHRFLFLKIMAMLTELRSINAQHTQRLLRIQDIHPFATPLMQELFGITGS
Method in brief: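 We seeded PXR-Luc HepG2 cells in assay medium containing 5% charcoal-stripped FBS, added compounds 5 hr later, incubated 24 hr, and read luminescence with ONE-Glo reagent.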

[2] = target: Acetylcholinesterase (Homo sapiens) (UniProt P22303); assay: Acetylcholinesterase (AChE) small molecule antagonists: enzyme-based qHTS assay (AID 1347397; calls by dose curve; note: nearly all actives have a fitted effect of over 55% in size); details: Potency: AChE enzyme activity inhibition
Sequence of Acetylcholinesterase (Homo sapiens) (P22303 whole entry, looked up): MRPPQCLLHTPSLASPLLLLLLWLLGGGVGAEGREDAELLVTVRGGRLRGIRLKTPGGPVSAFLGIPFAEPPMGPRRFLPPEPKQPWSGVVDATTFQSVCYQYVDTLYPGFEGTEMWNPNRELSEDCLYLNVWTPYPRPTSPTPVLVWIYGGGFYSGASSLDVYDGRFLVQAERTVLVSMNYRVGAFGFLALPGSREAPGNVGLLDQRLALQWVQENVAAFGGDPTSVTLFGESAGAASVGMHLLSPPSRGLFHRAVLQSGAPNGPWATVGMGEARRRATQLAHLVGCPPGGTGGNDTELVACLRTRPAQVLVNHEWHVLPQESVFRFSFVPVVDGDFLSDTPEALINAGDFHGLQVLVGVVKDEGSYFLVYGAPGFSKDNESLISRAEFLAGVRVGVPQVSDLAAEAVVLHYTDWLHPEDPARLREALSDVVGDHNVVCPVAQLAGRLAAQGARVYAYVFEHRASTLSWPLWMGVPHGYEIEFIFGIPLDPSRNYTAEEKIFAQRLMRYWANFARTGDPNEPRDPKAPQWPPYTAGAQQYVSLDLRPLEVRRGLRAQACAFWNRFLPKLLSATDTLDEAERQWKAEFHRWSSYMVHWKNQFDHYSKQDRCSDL
Method in brief: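 rhAChE 50 mU/mL (dispensed) + cpd or DMSO, 30 min RT; add DTNB/acetylthiocholine cocktail, 10 min RT; colorimetric thiocholine readout. qHTS, 1536-well format.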

[3] = target: Acetylcholinesterase (Homo sapiens) (UniProt P22303); assay: Acetylcholinesterase (AChE) small molecule antagonists: fluorescence cell-based qHTS assay (AID 1347398; calls by dose curve; note: nearly all actives have a fitted effect of over 50% in size; note: potency is the fitted concentration of half-maximal effect); details: Potency: AChE activity
Method in brief: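 Read-out is Thiolite Green fluorescence at Ex/Em = 490/520 nm, formed by reaction with thiocholine released when cellular AChE in SH-SY5Y cells hydrolyzes acetylthiocholine. Compounds were preincubated 30 min at 37 C before substrate.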

[4] = target: Acetylcholinesterase (Homo sapiens) (UniProt P22303); assay: Acetylcholinesterase (AChE) small molecule antagonists: enzyme-based qHTS assay with human liver microsomes (AID 1347399; calls by dose curve; note: nearly all actives have a fitted effect of over 60% in size); details: Potency: qHTS inhibition
Method in brief: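 Recombinant human AChE (50 mU/mL in the enzyme mix) and human liver microsomes (0.25 mg/mL final) were preincubated with compound and NADPH (0.25 mg/mL final) for 30 min at 37 C. Acetylthiocholine/DTNB was then added; thiocholine was read colorimetrically after 10 min at room temperature.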

[5] = target: Cytochrome P450 2D6 (Homo sapiens) (UniProt P10635); assay: Cytochrome P450 Family 2 Subfamily D Member 6 (CYP2D6) small molecule antagonists: luciferase reporter qHTS assay (AID 1671196); note: nearly all actives have a fitted effect of over 50% in size; note: potency is the fitted concentration of half-maximal effect; for activity change, negative = inhibition: series mostly up to about 120 µM
Sequence of Cytochrome P450 2D6 (Homo sapiens) (P10635 whole entry, looked up): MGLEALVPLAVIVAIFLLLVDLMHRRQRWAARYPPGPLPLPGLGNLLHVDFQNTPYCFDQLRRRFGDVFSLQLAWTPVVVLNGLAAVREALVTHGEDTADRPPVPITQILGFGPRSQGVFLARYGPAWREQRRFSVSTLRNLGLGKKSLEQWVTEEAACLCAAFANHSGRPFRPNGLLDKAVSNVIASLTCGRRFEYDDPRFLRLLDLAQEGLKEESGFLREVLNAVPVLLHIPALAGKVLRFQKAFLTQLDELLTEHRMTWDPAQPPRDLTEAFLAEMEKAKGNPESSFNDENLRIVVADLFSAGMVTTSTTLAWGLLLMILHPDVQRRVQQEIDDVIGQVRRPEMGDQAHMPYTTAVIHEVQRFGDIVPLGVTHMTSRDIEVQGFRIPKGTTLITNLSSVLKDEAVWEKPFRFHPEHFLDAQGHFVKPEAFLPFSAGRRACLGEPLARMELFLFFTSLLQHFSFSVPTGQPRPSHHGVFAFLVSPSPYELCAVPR
Method in brief: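 Luminescence (RLU), read 20 min after detection reagent, indicated CYP2D6 conversion of proluciferin to luciferin during a 1 h NADPH-dependent reaction at room temperature.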

[6] = target: Cytochrome P450 2C19 (Homo sapiens) (UniProt P33261); assay: Cytochrome P450 Family 2 Subfamily C Member 19 (CYP2C19) small molecule antagonists: luciferase reporter qHTS assay (AID 1671197); note: nearly all actives have a fitted effect of over 65% in size; note: potency is the fitted concentration of half-maximal effect; for activity change, negative = inhibition: series mostly up to about 120 µM
Sequence of Cytochrome P450 2C19 (Homo sapiens) (P33261 whole entry, looked up): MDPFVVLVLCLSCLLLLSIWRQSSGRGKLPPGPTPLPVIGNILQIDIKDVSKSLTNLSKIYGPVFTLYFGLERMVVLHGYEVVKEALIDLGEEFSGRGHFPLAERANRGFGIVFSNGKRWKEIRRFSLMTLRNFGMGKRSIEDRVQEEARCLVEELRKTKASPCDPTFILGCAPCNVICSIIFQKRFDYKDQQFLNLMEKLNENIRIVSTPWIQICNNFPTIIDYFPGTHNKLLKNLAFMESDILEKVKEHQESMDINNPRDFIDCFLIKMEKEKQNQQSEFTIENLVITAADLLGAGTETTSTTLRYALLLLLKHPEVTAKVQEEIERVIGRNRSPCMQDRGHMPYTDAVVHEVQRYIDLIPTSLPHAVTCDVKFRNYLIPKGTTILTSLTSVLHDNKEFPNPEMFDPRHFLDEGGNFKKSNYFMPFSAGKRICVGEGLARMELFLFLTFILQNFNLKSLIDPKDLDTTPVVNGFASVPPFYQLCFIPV
Method in brief: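 Enzyme-substrate mix with proluciferin substrate (P450-Glo CYP2C19 system) preincubated with compounds 10 min at room temperature; NADPH regeneration solution added, 37C for 1 h; detection reagent stops reaction, luminescence read after 20 min. Ketoconazole positive control.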

[7] = target: Cytochrome P450 1A2 (Homo sapiens) (UniProt P05177); assay: Cytochrome P450 Family 1 Subfamily A Member 2 (CYP1A2) small molecule antagonists: luciferase reporter qHTS assay (AID 1671199); note: nearly all actives have a fitted effect of over 50% in size; note: potency is the fitted concentration of half-maximal effect; for activity change, negative = inhibition: series mostly up to about 120 µM
Sequence of Cytochrome P450 1A2 (Homo sapiens) (P05177 whole entry, looked up): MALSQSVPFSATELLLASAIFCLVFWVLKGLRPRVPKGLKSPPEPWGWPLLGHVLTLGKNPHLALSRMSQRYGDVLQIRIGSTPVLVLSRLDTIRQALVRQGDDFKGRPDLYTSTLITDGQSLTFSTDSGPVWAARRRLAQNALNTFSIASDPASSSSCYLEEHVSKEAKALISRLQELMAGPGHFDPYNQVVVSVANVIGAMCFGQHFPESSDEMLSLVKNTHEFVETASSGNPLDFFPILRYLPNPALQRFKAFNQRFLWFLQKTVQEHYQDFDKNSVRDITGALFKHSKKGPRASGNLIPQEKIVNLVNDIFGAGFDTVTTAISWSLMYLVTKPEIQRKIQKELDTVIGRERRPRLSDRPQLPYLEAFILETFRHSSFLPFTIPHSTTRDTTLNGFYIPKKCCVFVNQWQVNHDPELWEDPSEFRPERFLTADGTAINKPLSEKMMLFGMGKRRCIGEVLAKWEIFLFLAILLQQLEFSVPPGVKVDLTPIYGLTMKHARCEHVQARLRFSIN
Method in brief: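 CYP1A2 turnover of a luminogenic substrate was quantified after 1 h with NADPH regeneration at room temperature. Furafylline served as positive control.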

[8] = target: Voltage-gated inwardly rectifying potassium channel KCNH2 (Homo sapiens) (UniProt Q12809); assay: Human Ether-a-go-go-Related Gene (hERG) channel small molecule antagonists: fluorescence cell-based qHTS assay (AID 1671200);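 note: hERG-expressing U2OS cells given a thallium stimulus after FluxOR II dye loading; series mostly up to about 77 µM; nearly all actives have a fitted effect of over 50% in size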
Sequence of Voltage-gated inwardly rectifying potassium channel KCNH2 (Homo sapiens) (Q12809 whole entry, looked up): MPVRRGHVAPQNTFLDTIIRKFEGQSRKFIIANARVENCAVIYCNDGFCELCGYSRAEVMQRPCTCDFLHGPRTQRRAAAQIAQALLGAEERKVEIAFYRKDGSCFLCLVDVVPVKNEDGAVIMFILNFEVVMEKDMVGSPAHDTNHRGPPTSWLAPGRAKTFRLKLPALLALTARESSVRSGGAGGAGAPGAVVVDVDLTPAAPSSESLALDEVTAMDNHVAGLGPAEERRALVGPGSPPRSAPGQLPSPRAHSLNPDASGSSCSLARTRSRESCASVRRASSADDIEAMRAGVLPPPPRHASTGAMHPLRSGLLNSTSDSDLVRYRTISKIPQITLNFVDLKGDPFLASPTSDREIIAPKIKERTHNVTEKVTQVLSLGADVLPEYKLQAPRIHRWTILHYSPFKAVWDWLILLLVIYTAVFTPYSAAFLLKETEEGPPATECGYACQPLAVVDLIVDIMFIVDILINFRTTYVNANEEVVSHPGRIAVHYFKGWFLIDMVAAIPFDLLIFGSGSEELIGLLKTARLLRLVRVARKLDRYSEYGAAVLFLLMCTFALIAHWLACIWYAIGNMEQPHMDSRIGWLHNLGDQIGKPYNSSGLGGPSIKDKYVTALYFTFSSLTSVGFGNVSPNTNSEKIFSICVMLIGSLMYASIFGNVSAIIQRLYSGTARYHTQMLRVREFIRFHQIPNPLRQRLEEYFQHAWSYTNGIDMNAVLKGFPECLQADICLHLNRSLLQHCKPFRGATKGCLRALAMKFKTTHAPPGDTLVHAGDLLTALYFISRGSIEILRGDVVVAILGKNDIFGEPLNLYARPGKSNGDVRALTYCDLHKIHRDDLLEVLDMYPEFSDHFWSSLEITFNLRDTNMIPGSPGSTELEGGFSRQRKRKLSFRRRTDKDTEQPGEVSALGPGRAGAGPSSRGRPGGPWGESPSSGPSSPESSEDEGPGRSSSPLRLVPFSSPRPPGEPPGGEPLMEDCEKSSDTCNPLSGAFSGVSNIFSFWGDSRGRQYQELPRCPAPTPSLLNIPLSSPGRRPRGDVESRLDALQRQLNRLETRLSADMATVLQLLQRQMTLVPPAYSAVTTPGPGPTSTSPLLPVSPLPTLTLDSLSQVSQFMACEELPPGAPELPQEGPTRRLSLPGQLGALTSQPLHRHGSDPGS
Method in brief: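 Cell line hERG-U2OS; dye FluxOR II, 1 h RT dark; Tl+ stimulus; ex 480/em 540 nm, read each second for 2 min.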

[9] = target: Cytochrome P450 3A4 (Homo sapiens) (UniProt P08684); assay: Cytochrome P450 Family 3 Subfamily A Member 4 (CYP3A4) small molecule antagonists: luciferase reporter qHTS assay (AID 1671201); note: nearly all actives have a fitted effect of over 50% in size; note: potency is the fitted concentration of half-maximal effect; for activity change, negative = inhibition: series mostly up to about 120 µM
Sequence of Cytochrome P450 3A4 (Homo sapiens) (P08684 whole entry, looked up): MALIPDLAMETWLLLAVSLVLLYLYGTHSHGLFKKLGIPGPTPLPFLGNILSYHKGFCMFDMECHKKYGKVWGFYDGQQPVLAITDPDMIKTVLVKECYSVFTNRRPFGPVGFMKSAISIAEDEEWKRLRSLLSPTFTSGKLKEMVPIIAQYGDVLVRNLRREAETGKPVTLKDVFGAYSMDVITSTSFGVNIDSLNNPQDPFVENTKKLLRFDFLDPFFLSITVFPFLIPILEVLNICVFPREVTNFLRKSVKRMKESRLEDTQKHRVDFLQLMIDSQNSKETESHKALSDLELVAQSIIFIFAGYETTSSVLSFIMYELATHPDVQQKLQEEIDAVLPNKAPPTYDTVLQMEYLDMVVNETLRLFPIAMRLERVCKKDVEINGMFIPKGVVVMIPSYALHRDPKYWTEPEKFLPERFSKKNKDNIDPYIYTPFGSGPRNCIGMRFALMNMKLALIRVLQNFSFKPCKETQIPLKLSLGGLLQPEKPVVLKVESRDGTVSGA
Method in brief: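 Room-temperature assay throughout: 10 min compound–enzyme/substrate preincubation, 1 h reaction after NADPH regeneration solution, 20 min detection. Luciferin formed from proluciferin substrate is quantified by luminescence.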

[10] = Caspase-3/7 induction in HepG2 cells by small molecules, qHTS cell viability counter screen (AID 1346981); note: nearly all actives have a fitted effect of over 30% in size; note: potency is the fitted concentration of half-maximal effect
Method in brief: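 Multiplexed with the caspase-3/7 assay: HepG2 cells, 16 hr compound treatment, CellTiter-Fluor viability detection by fluorescence.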

[11] = target: Cytochrome P450 2C9 (Homo sapiens) (UniProt P11712); assay: Cytochrome P450 Family 2 Subfamily C Member 9 (CYP2C9) small molecule antagonists: luciferase reporter qHTS assay (AID 1671198); note: nearly all actives have a fitted effect of over 50% in size; note: potency is the fitted concentration of half-maximal effect; for activity change, negative = inhibition: series mostly up to about 120 µM
Sequence of Cytochrome P450 2C9 (Homo sapiens) (P11712 whole entry, looked up): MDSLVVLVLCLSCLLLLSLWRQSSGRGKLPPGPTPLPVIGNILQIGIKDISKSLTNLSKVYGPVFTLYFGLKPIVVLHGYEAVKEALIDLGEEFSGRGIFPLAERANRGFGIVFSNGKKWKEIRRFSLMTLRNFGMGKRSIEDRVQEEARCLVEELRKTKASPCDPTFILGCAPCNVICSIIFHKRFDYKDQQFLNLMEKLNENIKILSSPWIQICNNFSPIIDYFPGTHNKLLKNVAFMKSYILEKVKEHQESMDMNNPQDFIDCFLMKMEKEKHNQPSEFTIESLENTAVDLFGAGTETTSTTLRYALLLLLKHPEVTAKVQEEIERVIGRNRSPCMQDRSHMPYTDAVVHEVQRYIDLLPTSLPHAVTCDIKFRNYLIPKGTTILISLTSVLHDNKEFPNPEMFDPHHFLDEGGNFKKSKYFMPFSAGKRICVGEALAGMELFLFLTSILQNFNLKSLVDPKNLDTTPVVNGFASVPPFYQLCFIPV
Method in brief: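 Enzyme-substrate mix preincubated with compound 10 min at room temperature; reaction started with NADPH regeneration solution, 1 h 37C. Luminescent luciferin product read after 20 min detection reagent.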

[12] = target: Acetylcholinesterase (Homo sapiens) (UniProt P22303); assay: Acetylcholinesterase (AChE) small molecule antagonists: colormetric cell-based qHTS assay (AID 1347395; calls by dose curve; note: nearly all actives have a fitted effect of over 30% in size; note: potency is the fitted concentration of half-maximal effect)
Method in brief: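 In this cell-based qHTS, attached SH-SY5Y cells were treated with test chemicals for 30 min, after which acetylthiocholine hydrolysis was followed by DTNB colour development over 90 min at 37 C.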

[13] = target: Nuclear receptor subfamily 1 group I member 2 (Rattus norvegicus) (UniProt Q9R1A7); assay: Rat pregnane X receptor (rPXR) activation by small molecules, qHTS assay (AID 1346983); details: rPXR luciferase reporter cells, One-Glo luminescence, 24 h; stronger effect = higher value; note: nearly all actives have a fitted effect of over 20% in size
Method in brief: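 Luminescent readout (One-Glo luciferase, 30 min room temperature) followed 24 hr compound treatment at 37 C of rPXR cells plated 2,000 per well and preincubated 5hr; qHTS format with compounds delivered in DMSO.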

Row | SMILES | Potency [1] | Potency [2] | Potency [3] | Potency [4] | Potency [5] | Potency [6] | Potency [7] | Potency [8] | Potency [9] | Potency [10] | Potency [11] | Potency [12] | max activation [13] | activity change, negative = inhibition [6] | activity change, negative = inhibition [7]
1 | CCCC1COC(Cn2cncn2)(c2ccc(Cl)cc2Cl)O1 (stereo not given) | 31.2 µM (active) and 9.69 µM (active) | inactive | inactive | inactive | 32.3 µM (active) and 35.6 µM (active) | 456 nM (active) and 356 nM (active) | 20.4 µM (active) and 31.7 µM (active) | inactive | 51.2 nM (active) and 56.4 nM (active) | – | – | – | – | – | –
2 | NCC(O)c1ccc(O)cc1 (stereo not given) | inactive | – | – | – | inactive | inactive | inactive | inactive | inactive | inactive | – | – | – | – | –
3 | CCc1cccc(C)c1N(C(=O)CCl)C(C)COC (stereo not given) | 2.89 µM (active) and 3.06 µM (active) | inactive | – | inactive | inactive | 6.69 µM (active) and 6.33 µM (active) | 66.9 µM (active) and inactive | – | inactive | inactive | 29.9 µM (active) and 28.3 µM (active) | – | – | – | –
4 | CC1C=[C-]C=C1.[C-]#[O+].[C-]#[O+].[C-]#[O+].[Mn] | 54.5 µM (active) and 19.2 µM (active) | inactive | inactive | inactive | inactive | inactive | – | inactive | inactive | inactive | inactive | inactive | – | – | –
5 | Clc1ccc(Cl)cc1 | 1.93 µM (active) and inactive | inactive | – | inactive | inactive | inactive | inactive | – | inactive | 4.32 µM (active) and inactive | inactive | inactive | -1.7% (inactive) | – | –
6 | c1cc2c3c(cccc3c1)CC2 | inactive | inactive | inactive | inactive | inactive | 45.9 µM (active) and inactive | – | inactive | inactive | inactive | – | 36.5 µM (active) and inactive | – | – | –
7 | CC(C#N)CCC#N (stereo not given) | inactive | inactive | 35.2 µM (active) and inactive | inactive | inactive | inactive | inactive | inactive | inactive | inactive | inactive | – | – | – | –
8 | O=C(O)c1ccccn1 | inactive | inactive | inactive | inactive | inactive | inactive | inactive | – | inactive | inactive | – | inactive | – | – | –
9 | CC(C)NC(=O)N1CC(=O)N(c2cc(Cl)cc(Cl)c2)C1=O | 24.3 µM (active) and 54.5 µM (active) | inactive | inactive | inactive | inactive | 7.96 µM (active) and 8.94 µM (active) | 12.6 µM (active) | – | inactive | inactive | 1.26 µM (active) | – | – | – | –
10 | C=C(C)CCl | inactive | inactive | inactive | inactive | inactive | – | – | inactive | inactive | inactive | inactive | inactive | – | 3.29% [at 10.5 µM] (inactive) | -9.56% [at 10.5 µM] (inactive)
